Screening data: PubChem, Johns Hopkins Ion Channel Center
CHT PAM: allosterically activates the human high affinity choline transporter; Q9GZV3; CHT-expressing cells, membrane potential dye, choline EC20; active compounds read high; LV-AA mutant CHT in HEK293 cells; B-score at 10 µM; 310,000 tested, 0.49% active;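 active = initial fluorescence not abnormally high and integrated response B-score, plate-corrected, over 3 SD above library mean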
Target sequence (Q9GZV3 whole entry, looked up): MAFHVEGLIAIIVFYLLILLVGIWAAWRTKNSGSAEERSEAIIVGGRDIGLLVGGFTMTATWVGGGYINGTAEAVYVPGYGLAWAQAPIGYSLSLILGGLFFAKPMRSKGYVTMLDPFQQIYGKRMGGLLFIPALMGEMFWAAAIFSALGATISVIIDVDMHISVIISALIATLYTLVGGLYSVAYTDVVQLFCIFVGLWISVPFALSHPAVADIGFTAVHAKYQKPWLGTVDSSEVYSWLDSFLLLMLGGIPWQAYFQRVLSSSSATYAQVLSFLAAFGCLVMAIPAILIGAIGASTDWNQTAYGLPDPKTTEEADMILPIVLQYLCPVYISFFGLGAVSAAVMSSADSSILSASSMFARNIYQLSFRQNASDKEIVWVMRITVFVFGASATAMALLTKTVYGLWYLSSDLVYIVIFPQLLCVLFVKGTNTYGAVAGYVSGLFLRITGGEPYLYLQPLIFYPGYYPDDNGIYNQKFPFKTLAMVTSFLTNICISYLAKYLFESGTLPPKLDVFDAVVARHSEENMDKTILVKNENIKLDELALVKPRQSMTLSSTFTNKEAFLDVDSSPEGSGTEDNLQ
ANO1 activ: mouse TMEM16A channel activation, primary screen | Q8BHY3 | AID 623877 | 340,000 tested, 0.3% active | HEK293 TMEM16A/YFP-H148Q/I152L, iodide quench fluorescence; active compounds read low | B-score at 10 µM;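 active = fluorescence-ratio B-score plate-corrected deviation score at least 3 library SD below zero, with starting fluorescence score within 5 deviations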;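 also: channel opened by trigger with iodide after compound preincubation; score built on the fluorescence ratio of max minus min over baseline; more negative score means more quench and so TMEM16A activation or potentiation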
ANO1 block: inhibitors of mouse TMEM16A calcium-activated chloride channel | Q8BHY3 | HEK293 TMEM16A/YFP iodide influx fluorescence, ionomycin | normalized B-score (activity score, 25-100; higher = stronger inhibition) at 10 µM | 310,000 tested, 1.2% active | AID 588511;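 active = ratio plate-corrected score three or more library SD toward inhibition, starting fluorescence score within five deviations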;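 also: score derived from kinetic fluorescence span divided by baseline fluorescence per well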
CHT block: inhibits the human high affinity choline transporter; AID 488975; B-score at 10 µM; CHT-expressing cells, membrane potential dye, choline response; active compounds read low; 310,000 tested, 0.86% active;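 active = B-score over 3 SD under the library average, and starting fluorescence ratio not unusually high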;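 also: choline stimulus applied at its EC90 after an EC20 pre-addition; B-score computed on integrated fluorescence ratio after choline addition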
CHT block conf: human CHT inhibition, confirmatory screen; shares compounds with CHT block; 2,400 tested, 70% active; AID 493221; CHT-expressing cells, choline membrane potential dye; LV-to-AA substituted CHT, HEK293 cells; CHT activity remaining % of control (active compounds read low), % at 10 µM;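 active = choline transporter activity left, mean of duplicates at 10 µM, below buffer-only control mean minus 3 SD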;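 also: depolarization triggered by choline at its EC90 following an EC20 pre-addition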
HEK293 MPD ctr: counter-screen for CHT inhibitors: effect in parental HEK293 cells; shares compounds with CHT block; membrane potential dye, choline response; active = decrease or increase beyond buffer ±3SD; membrane potential ratio readout (active if shifted either direction beyond buffer ±3SD; no single direction) at 10 µM; 2,400 tested, 4% active; AID 493222;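 also: parental cells lack the transporter so any hit is non-specific; ratio is peak minus trough fluorescence over baseline after EC90 choline challenge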
CHT act confirm: human CHT activation, confirmatory screen; shares compounds with CHT PAM; 2,500 tested, 91% active; CHT-expressing cells, membrane potential dye fluorescence (FDSS); % of choline EC20–EC90 response window; HEK293 expressing CHT LV-AA mutant; choline added at its EC20; activation, % at 10 µM;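 active = primary screen active, with duplicate mean activation above negative control mean plus 3 SD, cut at about 11% in these data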
HEK293 MP dye: activity in parental HEK293 cells lacking CHT; ratio readout change at 10 µM, hits read low; membrane potential dye fluorescence (FDSS); measured after EC20 choline addition; 2,500 tested, 62% active; shares compounds with CHT PAM;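 active = duplicate-averaged ratio beyond 3 SD from buffer wells, up or down, though filed actives are nearly all decreases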
TMEM16A reconf: re-confirmation of mouse TMEM16A chloride channel inhibitors; 2,300 tested, 39% active; inhibition, % at 10 µM; shares compounds with ANO1 block; AID 652189; HEK293 TMEM16A/YFP-H148Q, iodide quench fluorescence; ionomycin added to raise cell calcium;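 active = mean duplicate percent inhibition, scaled so buffer wells are 0 and the reference blocker 100, over three buffer SD above buffer mean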
HEK293 Ca mobil: calcium mobilization counter-screen hit for TMEM16A inhibitor series; shares compounds with ANO1 block; TMEM16A/YFP HEK293, Fluo4 calcium mobilization; calcium response (% of ionomycin), % at 10 µM; 2,300 tested, 2% active;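 active = duplicate-averaged calcium signal over 20% of the ionomycin maximum, relative to buffer baseline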;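 also: each well's signal is peak minus trough fluorescence divided by its pre-addition baseline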
Parental YFP cnt: acts in parental YFP-HEK293 cells lacking TMEM16A, counter-screen | shares compounds with ANO1 block | iodide YFP quench, ionomycin | YFP ratio F(max-min)/F0 at 10 µM | 2,300 tested, under 10 active | AID 652233;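 active = yellow fluorescent protein signal ratio exceeding the buffer control mean by over 5 SD of those controls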;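 also: ratio is mean of duplicate wells from kinetic YFP trace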
ClC-1 inh: blocks the rat ClC-1 voltage-dependent chloride channel. AID 652236. 2,300 tested, under 10 active. ratio percent, % at 10 µM. CHO ClC-1-YFP, iodide influx fluorescence quench; iodide control reads 0, buffer control 100. shares compounds with ANO1 block;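 active = duplicate-mean ratio percent above the mean of iodide-only control wells, which defines zero, plus 5 of their SD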;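 also: higher percent means stronger block of ClC-1 iodide influx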
Numbers stand for hits; 0 = inactive; - = no result shown; ! = not confirmed by another sample. A selection: hits, their analogues and other compounds. The true share with any hit is near 2.4%.

SMILES | CHT PAM | ANO1 activ | ANO1 block | CHT block | CHT act confirm | HEK293 MP dye | others
CN1CCN(c2ccc3nccnc3c2)CC1 | 0 | 0 | 0 | 0 | 16 | 0
CN1CCc2nc3sc(C#N)c(N)c3c(-c3cccs3)c2C1 | 8.5 | 0 | 0 | 0 | 39 | -59
COc1cc2c3c(c1OC)-c1cc(O)ccc1CC3NCC2 (stereo not drawn) | 0 | 0 | 0 | 0 | 48 | -42
CCCCCn1c(=O)c(C(=O)NCc2ccncc2)c(O)c2ccccc21 | 0 | 0 | 25 | 0 | 31 | 0
O=P1(NCc2ccco2)COc2ccccc2OC1 | 0 | 0 | 0 | 0 | - | -
CCOc1cc(-c2nc3c(C)cccn3c2NCC2CCCO2)ccc1O (stereo not drawn) | 6.4 | 0 | 0 | 0 | 56 | -34
Nc1cccc2c1Cc1cc([N+](=O)[O-])ccc1-2 | - | 0 | - | - | - | -
COc1cc(/C=C2/C(=O)NC(=O)N(c3ccccc3)C2=O)ccc1O | 0 | 0 | 0 | 0 | - | -
Cc1cccc(N2CCc3c2nc2ccccc2c3N)c1 | 0 | 0 | 0 | -9.3! | 33 | -56 | CHT block conf=56%;HEK293 MPD ctr=0
C=C1C(C)C2C(Cc3ccccc3)NC(=O)C23OC(=O)/C=C/C(O)CCCC(C)C/C=C/C3C1O (stereo not drawn) | - | 0 | - | - | - | -
CCN(CC)C1=NC(=[N+](CC)CC)c2ccccc21 | 8.7 | 0 | 0 | 0 | 64 | -56
CCOC(=O)c1c(N)n(CCN2CCCCC2)c2nc3ccccc3nc12 | 0 | 0 | 0 | 0 | 29 | -42
CCN1C[C@]2(OC(=O)c3ccccc3NC(C)=O)CCC(OC)C34C5C[C@H]6C(OC)[C@]5(O)[C@](O)(C[C@@H]6OC)C(C[C@@H]32)[C@H]14 (stereo partly drawn) | 0 | 0 | 0 | 0 | - | -
COc1ccc(C(=O)OC2C[C@H]3CC[C@H](C2)N3C)cc1OC (stereo partly drawn) | 6.6 | 0 | 0 | 0 | 40 | -32
O=C1/C(=C/c2ccccc2Cl)N2CCC1CC2 | 0 | 0 | 0 | 0 | - | -
O=C1CN=C(c2cccc(Br)c2)c2cc(Br)ccc2N1 | 0 | 0 | 0 | 0 | - | -
Cc1cc(C)n2nc(C)[n+](C)c2n1 | 8 | 0 | 0 | 0 | 60 | -34
CC(=O)c1cccc(OCC(=O)N2CCN(CC(=O)Nc3cccc(F)c3)CC2)c1 | - | 0 | - | - | - | -
CN(c1ccccc1)P(=O)(N1CC1)N1CC1 | - | 0 | - | - | - | -
c1ccc2c(CN3CCN(C4CCCCC4)CC3)c[nH]c2c1 | 0 | 0 | 0 | 0 | - | -
Cc1nc2ccsc2c(=O)n1-c1ccccc1Cl | 0 | 0 | 0 | 0 | - | -
N=C1c2ccccc2CN1c1ccc(F)c([N+](=O)[O-])c1 | 0 | 0 | 0 | 0 | 46 | -26
C[n+]1c(-c2ccccc2)c2cc(N)ccc2c2ccc(N)cc21 | 9.2 | 0 | 0 | 0 | 38 | -77
CCN(CC)CCN1Cc2ccccc2C1=N | 11 | 0 | 0 | 0 | 75 | -73
CC(=NCC1CCCO1)c1c(O)n(Cc2ccccc2)c(=O)[nH]c1=O (stereo not drawn) | 0 | 0 | 0 | 0 | - | -
SMILES | CHT PAM | ANO1 activ | ANO1 block | CHT block | CHT act confirm | HEK293 MP dye | others
Cc1cc(C)[n+](CCCC[n+]2c(C)cc(C)cc2C)c(C)c1 | 7.9 | 0 | 0 | 0 | 73 | -99
COCCN1Cc2cc(=O)n3c([nH]c4ccccc43)c2C1=N | 0 | 0 | 0 | 0 | 53 | -42
c1ccc(-c2[nH]c(-c3ccccc3)[n+](CC3CO3)c2-c2ccccc2)cc1 (stereo not drawn) | 0 | 0 | 0 | 0 | 25 | 0
Cc1cc(N2CCOCC2)nc2ccc(NC(=O)CCC(=O)N3CCC4(CC3)OCCO4)cc12 | 0 | 0 | 0 | 0 | 53 | -38
OC(c1ccc(F)cc1)(c1ccc(F)cc1)[C@@H]1CCCN1 | 0 | 0 | 0 | 0 | - | -
CNC(=S)N(C)CCc1cc2c(c(OC)c1/C=C1/C(=O)NC(=O)N(C)C1=O)OCO2 | 6.6 | 0 | 0 | 0 | 37 | -54
CCCCn1c(N)c(C(=O)NCCN2CCOCC2)c2nc3ccccc3nc21 | 0 | 0 | 0 | 0 | - | -
CCCCCn1c(=O)c(C(=O)Nc2ncccc2C)c(O)c2ccccc21 | 0 | 0 | 0 | 0 | - | -
O=C(NC(Oc1ccccc1)C(Cl)(Cl)Cl)c1ccccc1 (stereo not drawn) | 0 | 0 | 0 | 0 | - | -
CCCCOP(=O)(OCCCC)/C(C#N)=C(/C)O | 0 | 0 | 0 | 0 | - | -
CCn1cc(C(=O)N2CCOCC2)c2ccccc21 | 0 | 0 | 0 | 0 | - | -
N=C1c2ccccc2CN1c1cccc([N+](=O)[O-])c1 | 0 | 0 | 0 | 0 | 54 | -38
CN(C)C(=O)Oc1cccc(OCc2n(C)c3ccccc3[n+]2C)c1 | 7 | 0 | 0 | 0 | 55 | -42
CCC(=O)c1cc(F)c(N2CCN(CC)CC2)cc1C | 0 | 0 | 0 | 0 | - | -
CC(=NCCCn1ccnc1)c1c(O)n(C)c(=O)n(C)c1=O | 0 | 0 | 0 | 0 | 48 | -34
COc1ccccc1CNCCc1ccc(F)cc1 | 0 | 0 | 0 | 0 | - | -
Clc1ccc(CCC(Cn2ccnc2)Sc2c(Cl)cccc2Cl)cc1 (stereo not drawn) | 0 | 0 | 0 | 0 | 30 | -27
Cn1c(=O)cc(OCC(=O)N2CCN(C3CCCCC3)CC2)c2ccccc21 | 0 | 0 | 0 | 0 | - | -
CCC(=NCCc1ccccc1)c1c(O)n(C)c(=O)n(C)c1=O | 0 | 0 | 25 | -5.6 | - | - | CHT block conf=53%;HEK293 MPD ctr=0;TMEM16A reconf=0;HEK293 Ca mobil=0;Parental YFP cnt=0;ClC-1 inh=0
Cc1nccn1Cc1ccc(Cl)nc1 | 0 | 0 | 0 | 0 | - | -
